# Assay results: PubChem BioAssay AID521 (Sanford-Burnham Center for Chemical Genomics, 2006)
# Hit rate of the full screen: of about 110,000 compounds, about 730 (0.66%) were called active. The full list was thinned out, with actives kept by preference. Values without a mark were called inactive. No stated cut-off is given here; in the data, active means inhibition above about 50%; inconclusive means no clear call, values can overlap the other calls; inactive means below that.
# Target: Tyrosine-protein phosphatase non-receptor type 7 (Homo sapiens) (UniProt P35236)
# Sequence (P35236 whole entry, looked up): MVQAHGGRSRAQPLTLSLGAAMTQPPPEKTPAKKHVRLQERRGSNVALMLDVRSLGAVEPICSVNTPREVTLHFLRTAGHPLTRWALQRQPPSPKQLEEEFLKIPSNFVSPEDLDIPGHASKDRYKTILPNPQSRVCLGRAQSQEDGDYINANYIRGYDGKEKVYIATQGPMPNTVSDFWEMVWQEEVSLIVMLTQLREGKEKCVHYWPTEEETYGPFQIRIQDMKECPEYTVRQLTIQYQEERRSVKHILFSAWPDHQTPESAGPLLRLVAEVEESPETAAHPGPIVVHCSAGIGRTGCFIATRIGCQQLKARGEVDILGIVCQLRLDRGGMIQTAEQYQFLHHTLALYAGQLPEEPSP
# Assay: inhibitors of human HePTP phosphatase, primary screen, biochemical, absorbance, leukemia target (AID 521);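 further: plate controls were vehicle for no effect and reference inhibitor for full effect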
# Details: recombinant HePTP phosphatase activity, OD absorbance; at 20 µM; stronger effect = higher value
row,Compound,inhibition
1,CCc1c(C)sc(NC(=O)C2CCCCC2)c1C(=O)OC(C)C,6.5%
2,CCOc1ccc(NC(=O)Nc2cc(C)on2)cc1,-4.8%
3,CCOC(=O)COc1ccc(/C=C2/NC(=S)NC2=O)cc1OC,4.1%
4,COc1ccccc1C(=O)NC(NC(=O)c1ccccc1OC)c1ccc(Br)cc1,7.8%
5,O=C(NCC1CCCO1)c1cc(-c2ccccc2)nc2ccccc12 (configuration not stated),-0.5%
6,O=C1C=CC2=C3Oc4c(ccc5cc(O)ccc45)C(c4ccccc4C(=O)O)C3C=CC2=C1 (configuration not stated),103% (active)
7,COc1ccccc1C1SCCN1S(=O)(=O)c1ccc(-c2ccccc2)cc1 (configuration not stated),7.9%
8,CCCOc1ccccc1N/C(=N/S(=O)(=O)c1ccc(C)cc1)Nc1nc(C)cc(C)n1,-1.6%
9,O=C1NC(=O)N(c2cccc(Br)c2)C(=O)/C1=C/c1cccc([N+](=O)[O-])c1,9.5%
10,CCCCOC(=O)Nc1nnc(-c2ccco2)s1,-8.6%
11,O=C(N=Nc1c(O)[nH]c2ccc(F)cc12)c1ccccc1O,-14.6%
12,Cc1cc(C)c2nc3s/c(=C\c4ccc(N(C)C)cc4)c(=O)n3c2c1,8.6%
13,CCOc1cccc(-c2cc(C(=O)N3CCCCCC3)c3ccccc3n2)c1,-11.5%
14,Cc1cccc(NC(=O)/C(C#N)=C/c2ccc(-c3ccccc3[N+](=O)[O-])o2)c1,2.3%
15,Cc1oc2ccc(OCC(=O)c3ccccc3)cc2c1C(=O)O,6.3%
16,CCOc1ccccc1C(=O)Nc1ccc(Cl)cc1[N+](=O)[O-],-5.6%
17,Cc1cc2oc(=O)cc(C)c2cc1NC(=O)c1ccccc1,-31.1%
18,Cc1cc(C)c2nc3s/c(=C\c4ccc(-c5ccccc5C(=O)O)o4)c(=O)n3c2c1,103% (active)
19,Cc1cccc(N2CCN(C(=O)C(Cl)(Cl)Cl)CC2)c1C,5.3%
20,COc1ccccc1NCN1C(=O)S/C(=C/c2ccccc2F)C1=O,-9.9%
21,O=C(O)C1C2C=CC(O2)C1C(=O)Nc1nccs1 (configuration not stated),104% (active)
22,O=C(O)CCCN1C(=O)/C(=C/c2ccccc2)SC1=S,8.8%
